# Compound activity: PubChem BioAssay, National Center for Advancing Translational Sciences (NCATS)
# IDH1 R132H inh: human IDH1 R132H inhibition. O75874. IDH1-R132H enzyme, NADPH consumption, diaphorase/resazurin fluorescence. Potency, µM (top dose mostly 76.6 µM), inactives show top-dose activity change, negative = inhibition, hits mostly inhibitors. 390,000 tested, 0.093% active. AID 602179; further: potency means the concentration at half of the fitted maximal effect; nearly all actives have a fitted effect of over 65% in size
#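 IDH1-R132H (0.5 ug/mL) preincubated 30 min with compound, then NADPH (0.016 mM) and alpha-KG (2 mM) added; 80 min at RT, pH 7.5. Remaining NADPH coupled via diaphorase/resazurin to fluorescence (540/590 nm); concentration-response curves normalized to no-enzyme control.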
# PKM2 act: increases activity of human pyruvate kinase M2 | P14618 | purified PKM2, Kinase-Glo ATP luminescence, activation; response scale: 0% is enzyme alone, no compound | Potency, µM (top dose mostly 57.5 µM), without a hit: at the top dose activation, most hits filed as activators | 260,000 tested, 0.34% active; further: potency means the concentration at half of the fitted maximal effect; nearly all actives have a fitted effect of over 55% in size
#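 Kinase-Glo luminescence reports ATP generated from ADP (0.1 mM) and PEP (0.5 mM) by purified hPK-M2 after 1 h at room temperature, pH 7.2 imidazole buffer; intermediate enzyme activity allows detecting inhibitors and activators.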
# TrxR1 inh: inhibitors of rat thioredoxin reductase 1. O89049. recombinant rTrxR1, NADPH fluorescence consumption, selenite substrate. Potency, µM (highest dose often 114 µM), for inactives: at the highest dose activity change, negative = inhibition, hits mostly inhibitors. 390,000 tested, 1% active; further: potency means the concentration at half of the fitted maximal effect; nearly all actives have a fitted effect of over 65% in size
#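 Rat TrxR1 (90 nM in the dispensed reagent) was pre-reduced with 400 uM NADPH for 5 min at room temperature, then incubated with compound for 15 min. After 400 uM selenite was added, NADPH fluorescence (Ex 340/Em 450 nm) was followed for 8 min.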
# GLS inhibitor: glutaminase GLS (human) inhibition | AID 624170 | Potency, µM (titrated, usually from 45.5 µM), without a hit: top-dose activity change, negative = inhibition, actives largely listed as inhibitors | GLS enzymatic activity, qHTS titration | O94925 | 410,000 tested, 0.21% active; further: potency means the concentration at half of the fitted maximal effect
# Target sequence (O94925 whole entry, looked up): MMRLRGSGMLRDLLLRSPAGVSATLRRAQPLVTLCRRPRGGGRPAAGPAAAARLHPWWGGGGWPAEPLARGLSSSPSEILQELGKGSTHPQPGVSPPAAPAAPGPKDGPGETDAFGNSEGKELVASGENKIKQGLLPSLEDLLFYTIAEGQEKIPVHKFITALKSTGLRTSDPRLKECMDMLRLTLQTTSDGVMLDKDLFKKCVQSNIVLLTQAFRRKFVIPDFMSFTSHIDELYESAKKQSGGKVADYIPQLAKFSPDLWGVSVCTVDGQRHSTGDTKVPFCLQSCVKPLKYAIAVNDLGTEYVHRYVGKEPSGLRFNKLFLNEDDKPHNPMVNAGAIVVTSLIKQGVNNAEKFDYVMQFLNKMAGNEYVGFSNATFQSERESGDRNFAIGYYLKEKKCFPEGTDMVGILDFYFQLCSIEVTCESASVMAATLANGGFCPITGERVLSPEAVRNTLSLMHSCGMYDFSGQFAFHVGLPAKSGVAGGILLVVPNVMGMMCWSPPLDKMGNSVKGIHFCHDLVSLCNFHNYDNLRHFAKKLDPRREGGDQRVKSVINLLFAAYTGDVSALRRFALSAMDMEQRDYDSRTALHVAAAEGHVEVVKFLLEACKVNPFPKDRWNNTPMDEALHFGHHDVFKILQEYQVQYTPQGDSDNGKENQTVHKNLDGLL
#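 Human kidney-isoform GLS in 45 mM KH2PO4 pH 8.2, 0.02% Tween-20, with compound, started with 1mM L-Glutamine (added stock). Glutamate oxidase/HRP/Amplex red coupled fluorescence read at start and after 30 min at RT.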
# LDHA block: blocks human lactate dehydrogenase A; P00338; purified LDHA, NADH/diaphorase-resazurin fluorescence; active compounds read low; activity change, % (values are at about 110 or 230 µM); 480,000 tested, 0.15% active; in the data active means activity change below about -30%; inconclusive means mostly about -25% to -30%;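 further: plate controls were DMSO wells for no effect and wells without enzyme for full effect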
#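 Resorufin fluorescence (ex540/em590), read at 0 and 20 min after diaphorase/resazurin addition, reports the NADH left after a 5 min room-temperature reaction of 2 nM human LDH5 with 0.06 mM NADH and 0.2 mM pyruvate.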
# TrxR1 substrate: rat thioredoxin reductase 1 substrate activity. purified TrxR1 substrate turnover, NADPH consumption readout. O89049. 390,000 tested, 0.01% active. AID 588456. Potency, µM (doses to about 114 µM), inactives show at the top dose activity change, negative = substrate turnover; further: potency means the concentration at half of the fitted maximal effect; nearly all actives have a fitted effect of over 50% in size
#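 Rat TrxR1, dispensed at 90 nM, was prereduced with 400 uM NADPH (final) for 5 min at ~22 deg C, then incubated with compound 15 min before 400 uM selenite. A first-read NADPH fluorescence drop versus no-compound background flagged substrates.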
# Starred values were filed as active, the others as inactive; ? = inconclusive; . = no result shown; ! = a repeat was not active; [ ] = dose if it differs, or a comment. Shown are actives, neighbours in structure and some others; about 1.4% of the full set was active somewhere. Unless noted, the call rests on the fitted dose curve; in most records, active means well fitted curve in the direction sought with a large enough effect; inconclusive means small, poorly fitted or top-dose-only effect, or another doubt; inactive means no such curve, though single readings can be large; an effect the other way counts as inactive or inconclusive. Unless noted, on the % scale 0 is the no-effect control and ±100 the full control effect.
SMILES,IDH1 R132H inh,PKM2 act,TrxR1 inh,GLS inhibitor,LDHA block,TrxR1 substrate
COc1cccc(/C=C/C(=O)OCC(=O)Nc2ccc(Cl)c(S(=O)(=O)N(C)C)c2)c1,-10%,0%,-22%[57.1 µM],-4%,-4,-4%[57.1 µM]
Cc1cccc(-c2nc3n(CC(=O)N4CCC(C)CC4)c(C)cc(=O)n3n2)c1,.,.,.,.,7,.
COCCn1c(-c2ccc(-c3ccccc3Cl)o2)nc2c1c(=O)[nH]c(=O)n2CC(C)C,-3%,28µM*,?,-3%,2,104%
CC(=O)CC(=O)N(CCC[N+](C)(C)C)CCC[N+](C)(C)C,.,.,.,.,-17,.
CCCc1ccc(OCCN)cc1,.,.,.,.,2,.
Cc1nnc(SCC2=C(C(=O)O)N3C(=O)C(NC(=O)Cn4nc(C(F)F)cc4C)C3SC2)s1 (stereo not given),-7%,5%,45µM*,-18%,4,-6%
COc1cc(-c2nc3sccn3c2Nc2c(C)cccc2C)ccc1O,.,.,16µM*,3%,37,-5%
O=C1Cc2cccc(=O)c(O)c2C(=O)O1,-1%,.,.,4µM*,8,.
O=C(Nc1ccc(Cl)c(C(F)(F)F)c1)c1ccc(I)cc1,.,.,.,.,-24,.
Cc1noc(/C=C/c2ccco2)c1S(=O)(=O)N1CCC(C(=O)N(C)Cc2ccccc2)CC1,13%,?,71µM*,0%,-5,-12%
CC(=O)N1c2ccccc2Oc2cc3ccccc3cc21,11%,3%,5%[57.1 µM],-16%,3,5%[57.1 µM]
Cc1cc(N2CCOCC2)nc(Nc2ccc(NC(=O)CC3CCCC3)cc2)n1,.,.,.,.,16,.
Fc1cccc(-c2nn3c(CN4CCOCC4)nnc3s2)c1,.,.,.,.,-7,.
CCCCCn1c(=O)c2ccccc2n2c(=S)[nH]nc12,-5%,.,-12%,-2%,-1,2%
O=C(NC(=S)NNS(=O)(=O)c1ccc(Cl)cc1)c1cccnc1,3%,-2%,18µM*,-21%,1,9%
Cc1cccc(-c2ocnc2C(=O)NCC(C)c2ccccc2)c1 (stereo not given),.,.,.,.,-2,.
COc1cc(S(=O)(=O)Nc2ccc(S(C)(=O)=O)cc2)ccc1NC(C)=O,.,.,.,.,-1,.
O=C1C=C(N2CCOCC2)c2ccccc2C1=O,17%,-7%,?,3%,4,25µM*
O=C(NC1CCC(O)CC1)c1ccc2c(c1)-c1ccccc1C2 (stereo not given),.,.,.,.,4,.
O=C(NCC1CCCO1)c1nn2c(C(F)(F)F)cc(-c3ccc(Br)o3)nc2c1Br (stereo not given),-3%,.,14µM*,6%,-4,6%
COC(=O)CC1C(=O)NC2CCCCC2N1C(=O)CCl (stereo not given),0%,-19%,20µM*,9%,-7,6%
COc1ccc(CNC(=O)c2nc(S(=O)(=O)Cc3ccccc3)ncc2Cl)cc1,?,.,3.2µM*!,0%,-1,-4%
COc1ccccc1-n1[nH]c(C)c(Cc2ccccc2Cl)c1=O,.,.,.,.,-44*,.
CCCCn1nc(C(=O)N2CCN(c3ccccc3)CC2)c2ccccc2c1=O,.,.,.,.,-10,.
CC(C)Cc1ccc(C(C)/C=C2/CCC(CN3CCCCC3)C2=O)cc1 (stereo not given),-1%,.,3.5µM*,-16%,3,-10%
SMILES,IDH1 R132H inh,PKM2 act,TrxR1 inh,GLS inhibitor,LDHA block,TrxR1 substrate
CN(C)S(=O)(=O)c1cccc(N=C2NN=C(c3ccccc3)CS2)c1,40µM*,-1%,-11%,12%,-3,-18%
O=C(OCc1ccc2c(c1)OCO2)c1ccc(S(=O)(=O)N2CCCC2)cc1,1%,8.9µM*,-7%,6%,0,-9%
CCOC(=O)C1=C(C)Nc2nnnn2C1c1cccc(OC)c1OC (stereo not given),4%,16µM*,-8%,13%,-11,-5%
O=C(/C=C/c1ccco1)N1CCCC(c2ccccc2)C1 (stereo not given),6%,17%,32µM*,-8%,1,0%
O=[N+]([O-])c1ccc(O/N=[N+](\[O-])N2CCN(c3ncccn3)CC2)c([N+](=O)[O-])c1,.,.,14µM*,.,4,10%[0.457 µM]
CCN1CCN(C(c2ccc(SC)cc2)c2c(O)cc(C)n(CCOC)c2=O)CC1 (stereo not given),15%,.,25µM*,22%,-1,4%[57.1 µM]
COc1ccc(N(C(=O)CCC(=O)Nc2cc(C)on2)C(C(=O)NC2CCCC2)c2ccco2)cc1 (stereo not given),-4%,-2%,7%[57.1 µM],-3%,0,7%[57.1 µM]
O=C(CN1CCN(c2ccccc2O)CC1)Nc1nc(-c2ccc(F)c(F)c2)cs1,.,.,.,.,-14,.
O=C(O)c1cccc(Cn2c(Cl)c(/C=N/NC(=O)c3cc4ccccc4cc3O)sc2=O)c1,-7%,32µM*,-13%,0%,-9,-13%
CCOC(=O)C(=Cc1cc(=O)c(OC)co1)C(=O)OCC,8%,?,3.5µM*,-18%,-3,2%
N#CCCN(C(=O)Cn1nc(C(=O)O)c2ccccc2c1=O)c1ccccc1,4%,-3%,21%,3%,-32*!,6%
CC(=O)N1CCc2c(sc3c2c(=O)n(CCc2ccccc2)c(=O)n3Cc2ccc(Cl)cc2)C1,5%,.,25%,4%,1,-3%
C=C(CN(C)C)C(=O)c1ccc2c(c1)OCO2,0%,.,1.6µM*,1%,-6,-8%
Cc1sc2nnn(CC(=O)N3CCN(C(=O)c4ccco4)CC3)c(=O)c2c1C,10%,.,?,1%,-1,1%
C=C(C)C(=O)Nc1ccc(OC(F)(F)C(F)F)c(NC(=O)C(=C)C)c1,-2%,-4%,-15%[57.1 µM],13µM*,-13,3%[57.1 µM]
CC(C)N1C(=O)C(NC(=O)C(=O)NCCc2c[nH]c3ccc(Cl)cc23)c2ccccc21 (stereo not given),.,.,.,.,2,.
O=C(CCl)Nc1cc(-c2ccccc2)nn1-c1ccccc1,8%,-10%,22µM*,1%,3,2%
O=C(c1ccc2c(c1)OCO2)n1nnc2ccccc21,.,-1%,.,.,.,.
Cc1cc(F)ccc1NCc1ccccc1C#N,.,.,.,.,-21,.
C/C(=N/NC(=S)Nc1ccc(Cl)cc1)c1ccc(Br)cc1,.,.,.,.,-23,.
CCN(CC)C(=O)CSc1nc(-c2ccccc2)c(-c2ccccc2)o1,.,.,.,.,0,.
CN1OC[C@@H]2CN(S(=O)(=O)c3cccc4ccccc34)[C@H](c3ccc(-c4ccccc4)cc3)C[C@@H]21,-12%,.,.,1%,-30*,.
C/C=C1\COC(C(=O)NCCN2CCOCC2)(C(F)(F)F)C=C1C=C(C)C (stereo not given),.,.,10µM*,.,.,1%
Cn1c(SCc2cc(Cl)c3c(c2)OCCO3)nnc1-c1cccnc1,.,.,.,.,2,.
CC(=O)Nc1cccc(NC(=O)c2ccc(S(=O)(=O)NCc3ccco3)cc2)c1,-4%,.,.,1%,-2,.
CCOC(=O)COc1ccc(Br)cc1/C=C/c1[nH]c(=O)[nH]c(=O)c1[N+](=O)[O-],5%,21%,?,0%,-13,0%
